# Test results taken from PubChem BioAssay.
# The source made the active and inactive calls. Unless noted, no stated cut-off is given here; in the data, active means inhibition above about 80%; inactive means the rest.
# What was measured:
# [1] = LFS_MB_1R medulloblastoma cell growth inhibition, synergistic combos for chromothripsis tumors, cisplatin or BGB combos (AID 1671452); conditions: LFS_MB_1R medulloblastoma cells, measured here: combination with cisplatin, at 5 µM, stronger effect = higher value;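 further: cells exposed for 96 hours before readout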
# [2] = HTB85 osteosarcoma cell growth inhibition, synergistic combos for chromothripsis tumors, BGB or cisplatin IC20 combos (AID 1671453); conditions: HTB85 osteosarcoma cells, drug combinations, stronger effect = higher value;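 further: cells exposed for 96 hours before readout; 0% = vehicle DMSO and 100% = high DMSO killing control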
# [3] = CRL2098 osteosarcoma cell growth inhibition, synergistic combos for chromothripsis tumors, BGB or cisplatin IC20 combos (AID 1671454); conditions: CRL2098 osteosarcoma cells, drug combinations, stronger effect = higher value;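 further: cells exposed for 96 h before readout; 0% = vehicle DMSO and 100% = killing by high DMSO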
# [4] = HD-MB03 medulloblastoma cell growth inhibition, synergistic combos for chromothripsis tumors, BGB or cisplatin IC20 combos (AID 1671455; in the data active means inhibition above about 83%;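 further: 0% = vehicle DMSO and 100% = high DMSO as cytotoxic control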); conditions: HD-MB03 medulloblastoma cells, stronger effect = higher value
# [5] = UWB1.289 ovarian carcinoma cell growth inhibition, synergistic combos for chromothripsis tumors, BGB or cisplatin combos (AID 1671456); conditions: UWB1.289 ovarian carcinoma cells, stronger effect = higher value;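 further: cells exposed to compound for four days; 0% = vehicle DMSO and 100% = killing by high DMSO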
# [6] = LFS_MB_2R medulloblastoma cell growth inhibition, synergistic combos for chromothripsis tumors, cisplatin combos (AID 1671457); conditions: LFS_MB_2R medulloblastoma cells, stronger effect = higher value;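 further: cells exposed to compound for four days before readout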
# [7] = MDA-MB-436 breast carcinoma cell growth inhibition, synergistic combos for chromothripsis tumors, BGB or cisplatin combos (AID 1671458; call rule not given here;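 further: cells exposed for 96 hours; 0% = vehicle DMSO and 100% = killing by high DMSO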); conditions: MDA-MB-436 breast carcinoma growth inhibition, drug combinations, stronger effect = higher value
# [8] = UWB1.289_BRCA1 ovarian cancer growth, cell-based, BGB or cisplatin combinations (AID 1671459); conditions: UWB1.289 BRCA1 ovarian carcinoma, drug combinations, stronger effect = higher value
# [9] = human astrocyte viability loss, single and combined drugs, cytotoxicity control for chromothriptic childhood tumor combination screen, cell-based, BGB or cisplatin IC20 combos (AID 1671460); conditions: Human astrocytes, drug combinations, stronger effect = higher value;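 further: cells exposed to compounds for 96 hours before viability readout; 0% = vehicle and 100% = killing control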
# [10] = growth inhibition of BT084 medulloblastoma cells, cell-based, ICGC_MB145, cisplatin and BGB IC40 combos (AID 1671461); conditions: drug combinations, stronger effect = higher value;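 further: cells exposed to drugs for 96 hours; 0% = vehicle DMSO and 100% = high DMSO full killing control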
# [11] = growth inhibition of RCMB18 medulloblastoma cells, cell-based, cisplatin and BGB IC40 combos (AID 1671462); conditions: stronger effect = higher value;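 further: cells exposed to compound for four days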
# [12] = growth inhibition of CRL1545 osteosarcoma cells, cell-based, cisplatin and BGB IC20 combos (AID 1671464); conditions: stronger effect = higher value;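 further: cells exposed to compound for 96 hours before readout; 0% = vehicle DMSO and 100% = high DMSO killing control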
# [13] = measured here: combination with cisplatin, at 0.5 µM
smiles,measurement,setting,value
Cc1c2ccncc2c(C)c2c1[nH]c1ccccc12,inhibition,[1],99.2%
same,inhibition,[2]; at 0.5 µM,-6.03% (inactive)
same,inhibition,"[2]; measured here: with BGB IC20, at 0.5 µM",-6.83%
same,inhibition,"[2]; measured here: with BGB IC20, at 5 µM",36.4%
same,inhibition,"[2]; measured here: with cisplatin IC20, at 0.5 µM",-14.1%
same,inhibition,"[2]; measured here: with cisplatin IC20, at 5 µM",40.2%
same,inhibition,"[2]; single agent, at 5 µM",51.7%
same,inhibition,[3]; at 0.5 µM,-3.13% (inactive)
same,inhibition,"[3]; measured here: combination with BGB at IC20, at 0.5 µM",-26.6%
same,inhibition,"[3]; measured here: combination with cisplatin at IC20, at 0.5 µM",16.5%
same,inhibition,[4]; at 0.5 µM,21.3% (inactive)
same,inhibition,"[4]; measured here: combo with BGB at IC20, at 0.5 µM",32.4%
same,inhibition,"[4]; measured here: combo with cisplatin at IC20, at 0.5 µM",9.33%
same,inhibition,[5]; at 0.5 µM,18% (inactive)
same,inhibition,"[5]; measured here: inhibition with BGB combination, at 0.05 µM",-8.89%
same,inhibition,"[5]; measured here: inhibition with cisplatin combination, at 0.05 µM",-1.5%
same,inhibition,[6]; at 0.5 µM,-5.42% (inactive)
same,inhibition,[6]; [13],15.1%
same,inhibition,"[6]; measured here: combination with cisplatin, at 5 µM",95.3%
same,inhibition,[7]; at 0.5 µM,-9.97% (inactive)
same,inhibition,"[7]; measured here: BGB combination, at 0.5 µM",-20.5%
same,inhibition,"[7]; measured here: BGB combination, at 5 µM",24.1%
same,inhibition,"[7]; measured here: cisplatin combination, at 0.5 µM",-26.7%
same,inhibition,"[7]; measured here: cisplatin combination, at 5 µM",24.1%
same,inhibition,"[8]; BGB combination, concentration series, at 5 µM",104%
same,inhibition,[8]; at 0.5 µM,21.4% (inactive)
same,inhibition,"[8]; cisplatin combination, concentration series, at 5 µM",113%
same,inhibition,[9]; at 0.5 µM,13.8% (inactive)
same,inhibition,"[9]; measured here: combo with BGB IC20, at 0.5 µM",4.66%
same,inhibition,"[9]; measured here: combo with cisplatin IC20, at 0.5 µM",-5.08%
same,inhibition,[10]; at 0.5 µM,48.9% (inactive)
same,inhibition,"[10]; cisplatin combination, at 0.5 µM",60.2%
same,inhibition,"[10]; cisplatin combination, at 5 µM",49.9%
same,inhibition,"[10]; measured here: BGB IC40 combination 0.05 uM, at 0.05 µM",16.8%
same,inhibition,"[10]; single agent, at 5 µM",44.6%
same,inhibition,[11]; at 0.5 µM,14.6% (inactive)
same,inhibition,"[11]; cisplatin combo, at 5 µM",91.5%
same,inhibition,"[11]; measured here: BGB IC40 combination, at 0.05 µM",1.25%
same,inhibition,[11]; [13],-51.3%
same,inhibition,"[11]; single agent, at 5 µM",70.8%
same,inhibition,[12]; at 0.5 µM,-40.6% (inactive)
same,inhibition,"[12]; measured here: with BGB IC20 combination, at 0.5 µM",-33.3%
same,inhibition,"[12]; measured here: with cisplatin IC20 combination, at 0.5 µM",-46.6%
same,inhibition,"[12]; single agent, at 0.05 µM",-12.4%
same,inhibition,"[12]; single agent, at 5 µM",68.6%
